# PubChem BioAssay (NCATS)
# Inconclusive results are not listed. Where a call stands in place of a potency, no number is given. A number with no mark means an inactive call. Activity calls are given as the source filed them. Calls follow the shape of the dose curve; as a rule, active = well fitted cell-killing curve with a large enough effect; inconclusive = small, poorly fitted or top-dose-only effect, or effect the other way; inactive = no such curve, though single readings can be large or run the other way.
# Assays:
# [1] = Quantitative High-Throughput drug screen in 47 multiple myeloma cell lines against the NCATS MIPE library collection: SKMM1_PLB cell viability assay (AID 1919863); conditions: SKMM1 myeloma viability, CellTiter-Glo ATP, 48 h; viability: stronger effect = lower value; also: nearly all actives have a fitted effect of over 35% in size; also: potency is read from the fitted curve at half-maximal effect
# Summary of the method: (§1)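 ATP-based luminescence (CellTiter-Glo, 5 min RT incubation) quantified surviving cells following two days' treatment with MIPE 4.0 agents at 37 °C, 5% CO2.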
# [2] = Quantitative High-Throughput drug screen in 47 multiple myeloma cell lines against the NCATS MIPE library collection: XG6_PLB cell viability assay (AID 1919865); also: nearly all actives have a fitted effect of over 40% in size; also: potency is read from the fitted curve at half-maximal effect
# Summary of the method: as §1
# [3] = Quantitative High-Throughput drug screen in 47 multiple myeloma cell lines against the NCATS MIPE library collection: VP6_DJ cell viability assay (AID 1919867); also: nearly all actives have a fitted effect of over 40% in size; also: potency is read from the fitted curve at half-maximal effect
# Summary of the method: as §1
# [4] = Quantitative High-Throughput drug screen in 47 multiple myeloma cell lines against the NCATS MIPE library collection: OPM2_DSMZ cell viability assay (AID 1919872); also: nearly all actives have a fitted effect of over 30% in size; also: potency is read from the fitted curve at half-maximal effect
# Summary of the method: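 Myeloma cells (500 per well) were exposed to MIPE 4.0 compounds by pin transfer and incubated 48 hours at 37C, 5% CO2. Viability was read as ATP by CellTiter-Glo luminescence, normalised to DMSO (100%) and media-only (0%) wells.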
# [5] = Quantitative High-Throughput drug screen in 47 multiple myeloma cell lines against the NCATS MIPE library collection: U266_ATCC cell viability assay (AID 1919864); also: nearly all actives have a fitted effect of over 35% in size; also: potency is read from the fitted curve at half-maximal effect
# Summary of the method: as §1
# [6] = Quantitative High-Throughput drug screen in 47 multiple myeloma cell lines against the NCATS MIPE library collection: UTMC2_PLB cell viability assay (AID 1919868); conditions: CellTiter-Glo ATP luminescence, 48 h; viability (% of DMSO control): at 45.8 µM (top of the series); also: nearly all actives have a fitted effect of over 55% in size; also: potency is read from the fitted curve at half-maximal effect
# Summary of the method: as §1
# [7] = Quantitative High-Throughput drug screen in 47 multiple myeloma cell lines against the NCATS MIPE library collection: KMS11_JCRBsus cell viability assay (AID 1919873); also: nearly all actives have a fitted effect of over 50% in size; also: potency is read from the fitted curve at half-maximal effect
# Summary of the method: as §1
# [8] = Quantitative High-Throughput drug screen in 47 multiple myeloma cell lines against the NCATS MIPE library collection: KMS28BM_JCRB cell viability assay (AID 1919874); also: nearly all actives have a fitted effect of over 35% in size; also: potency is read from the fitted curve at half-maximal effect
# Summary of the method: as §1
# [9] = Quantitative High-Throughput drug screen in 47 multiple myeloma cell lines against the NCATS MIPE library collection: PCM6_Riken cell viability assay (AID 1919870); also: nearly all actives have a fitted effect of over 30% in size; also: potency is read from the fitted curve at half-maximal effect
# Summary of the method: as §1
# [10] = Quantitative High-Throughput drug screen in 47 multiple myeloma cell lines against the NCATS MIPE library collection: OPM1_PLB cell viability assay (AID 1918989); also: nearly all actives have a fitted effect of over 40% in size; also: potency is read from the fitted curve at half-maximal effect
# Summary of the method: as §1
# [11] = Quantitative High-Throughput drug screen in 47 multiple myeloma cell lines against the NCATS MIPE library collection: PE2_PLB cell viability assay (AID 1919869); also: nearly all actives have a fitted effect of over 35% in size; also: potency is read from the fitted curve at half-maximal effect
# Summary of the method: as §1
# [12] = Quantitative High-Throughput drug screen in 47 multiple myeloma cell lines against the NCATS MIPE library collection: XG1_PLB cell viability assay (AID 1919866); also: nearly all actives have a fitted effect of over 35% in size; also: potency is read from the fitted curve at half-maximal effect
# Summary of the method: as §1
# [13] = Quantitative High-Throughput drug screen in 47 multiple myeloma cell lines against the NCATS MIPE library collection: RPMI8226_ATCC cell viability assay (AID 1919871); also: nearly all actives have a fitted effect of over 30% in size
# Summary of the method: as §1
structure (smiles),measurement,setting,value
N#Cc1ccc(NC(=O)Nc2ccccc2Br)c2n[nH]nc12,viability,[1],115%
same,Potency,[2],5.26 µM (active)
same,Potency,[3],10.5 µM (active)
same,Potency,[4],inactive
CO[C@H]1C[C@@H]2CC[C@@H](C)[C@@](O)(O2)C(=O)C(=O)N2CCCC[C@@H]2C(=O)O[C@H]([C@H](C)C[C@@H]2CC[C@H](OP(C)(C)=O)[C@H](OC)C2)CC(=O)[C@H](C)C=C(C)[C@@H](O)[C@@H](OC)C(=O)[C@H](C)C[C@H](C)C=CC=CC=C1C,viability,[1],83.3%
same,Potency,[5],inactive
same,Potency,[6],inactive
same,Potency,[4],inactive
same,Potency,[7],inactive
same,Potency,[8],inactive
CC(C)(C)COc1ccc(-n2cc(C(=O)O)cn2)cc1C#N,viability,[1],120%
same,Potency,[5],inactive
same,Potency,[2],inactive
same,Potency,[6],inactive
same,Potency,[9],inactive
same,Potency,[4],inactive
same,Potency,[7],inactive
CO[C@@H](C(=O)N1Cc2[nH]nc(NC(=O)c3ccc(N4CCN(C)CC4)cc3)c2C1)c1ccccc1,Potency,[10],8.33 µM (active)
same,Potency,[2],20.9 µM (active)
same,Potency,[6],0.0332 µM (active)
same,Potency,[11],20.9 µM (active)
same,Potency,[9],26.4 µM (active)
same,Potency,[8],1.66 µM (active)
CC(C)(C(=O)NCC(F)(F)C(F)(F)F)C(=O)N[C@@H]1C(=O)Nc2ccccc2-c2ccccc21,viability,[1],128%
same,Potency,[2],16.6 µM (active)
same,Potency,[12],10.5 µM (active)
same,Potency,[11],18.7 µM (active)
same,Potency,[9],3.32 µM (active)
same,Potency,[4],inactive
same,Potency,[8],inactive
COc1cc(N2CCC(N3CCN(C)CC3)CC2)ccc1Nc1ncnc(Nc2ccccc2S(=O)(=O)C(C)C)n1,Potency,[1],23.5 µM (active)
same,Potency,[2],7.43 µM (active)
same,Potency,[9],16.6 µM (active)
CC=CCC=CCCC(=O)[C@H]1O[C@@H]1C(N)=O,Potency,[1],18.7 µM (active)
same,Potency,[2],18.7 µM (active)
same,Potency,[12],20.9 µM (active)
same,Potency,[3],23.5 µM (active)
same,Potency,[11],23.5 µM (active)
same,Potency,[9],20.9 µM (active)
same,Potency,[7],20.9 µM (active)
same,Potency,[8],14.8 µM (active)
CCCCCCCCCCCC1=C(O)C(=O)C=C(O)C1=O,Potency,[10],3.72 µM (active)
same,Potency,[2],0.372 µM (active)
same,Potency,[3],2.64 µM (active)
same,Potency,[4],7.43 µM (active)
CNC(=O)c1ccc2cc(C3(O)CCn4cncc43)ccc2c1 (stereo not drawn),Potency,[10],inactive
same,Potency,[12],inactive
same,Potency,[3],inactive
same,Potency,[11],inactive
same,Potency,[9],inactive
same,Potency,[13],inactive
same,Potency,[4],inactive
same,Potency,[7],inactive
same,Potency,[8],inactive
O=c1ccn([C@@H]2O[C@H](CO)[C@H](O)[C@H]2O)c(=O)[nH]1,Potency,[10],inactive
same,Potency,[2],inactive
same,Potency,[11],inactive
same,Potency,[9],inactive
same,Potency,[8],inactive
C[C@@H]1CCN(C(=O)CC#N)C[C@H]1N(C)c1ncnc2[nH]ccc12,Potency,[10],inactive
same,Potency,[6],inactive
same,Potency,[9],inactive
same,Potency,[4],inactive
CC[C@H]1OC(=O)[C@H](C)[C@@H](O[C@H]2C[C@@](C)(OC)[C@@H](O)[C@H](C)O2)[C@H](C)[C@@H](O[C@@H]2O[C@H](C)C[C@H](N(C)C)[C@@H]2O)[C@](C)(O)C[C@@H](C)CN(C)[C@H](C)[C@@H](O)[C@]1(C)O,Potency,[1],16.6 µM (active)
same,Potency,[5],9.35 µM (active)
same,Potency,[3],inactive
same,Potency,[11],inactive
same,Potency,[7],inactive
same,Potency,[8],inactive
CC(C)C(=O)Oc1ccc(CO)cc1[C@H](CCN(C(C)C)C(C)C)c1ccccc1,Potency,[10],inactive
same,Potency,[12],inactive
same,Potency,[11],inactive
same,Potency,[9],inactive
same,Potency,[4],inactive
same,Potency,[7],inactive
same,Potency,[8],inactive
CC(C)[C@H](CO)Nc1nc(Nc2ccc(C(=O)O)c(Cl)c2)c2ncn(C(C)C)c2n1,Potency,[10],10.5 µM (active)
same,Potency,[3],23.5 µM (active)
same,Potency,[11],23.5 µM (active)
C[N+]1(C)[C@@H]2CC(OC(=O)[C@H](CO)c3ccccc3)C[C@H]1[C@H]1O[C@@H]12 (stereo partly drawn),Potency,[10],inactive
same,Potency,[2],23.5 µM (active)
same,Potency,[6],inactive
same,Potency,[9],inactive
same,Potency,[4],inactive
same,Potency,[7],inactive
same,Potency,[8],inactive
O=c1cc(CN2CCOCC2)occ1OCCCCCSc1ccnc2cc(C(F)(F)F)ccc12,viability,[1],111%
same,Potency,[2],3.32 µM (active)
same,Potency,[12],11.8 µM (active)
same,Potency,[3],7.43 µM (active)
same,Potency,[6],9.35 µM (active)
same,Potency,[11],7.43 µM (active)
same,Potency,[9],9.35 µM (active)
same,Potency,[13],inactive
same,Potency,[4],11.8 µM (active)
same,Potency,[7],23.5 µM (active)
O=C(O)c1ccc(-c2c[nH]c3ncc(-c4ccccc4)cc23)cc1C1CCCC1,viability,[1],132%
same,Potency,[5],inactive
same,Potency,[13],inactive
same,Potency,[4],inactive
same,Potency,[7],inactive
same,Potency,[8],inactive
Nc1ncnc2c1ncn2[C@@H]1O[C@@H](CO)[C@H](O)[C@H]1O,Potency,[10],inactive
same,Potency,[2],inactive
same,Potency,[11],inactive
same,Potency,[13],inactive
same,Potency,[4],inactive
same,Potency,[7],inactive
